{"source": "PubChem BioAssay AID651567", "about": "(National Center for Advancing Translational Sciences (NCATS), 2012)", "note": "The whole screen tested about 1,200 compounds, of which about 10 (0.8%) were called active. Inconclusive results (about 4%) are left out. This is one part of a sample in which actives are shown more often than they occur. Calls come from the whole dose curve; as a rule, active = well fitted inhibition curve with a large enough effect; inconclusive = small, poorly fitted or top-dose-only effect; inactive = no such curve, though single readings can be large or run the other way. % is set by controls: 0 for no effect and ±100 for the full control effect; potency is the fitted concentration of half-maximal effect."}
{"experiment": "qHTS Assay to Find Inhibitors of Chronic Active B-Cell Receptor Signaling: Hit Validation in OCI-Ly3 Assay", "settings": "OCI-Ly3 IkB-luciferase reporter, Chroma-Glo luminescence, 4 h; series mostly up to 46.1 µM; activity change, negative = inhibition: at the top concentration", "source_text": "Diffuse large B-cell lymphoma (DLBCL) is the most common category of non-Hodgkin lymphoma, with ~20,000 new cases per year in the United States. DLBCL should be regarded as a collection of different neoplasms. Microarray gene expression analysis has defined two principal types of DLBCL, named for their similarity to normal B cell stages or activation states: a germinal center B-cell (GCB) type, and an activated B-cell (ABC) type. In ABC-DLBCL, a constitutive high-level activity of the NF-kappaB family of transcription factors has been observed (1) and NF-kappaB target genes are more highly expressed in ABC primary tumors than in GCB tumors. Functional studies have shown a constitutive high-level activity of the IkappaB (inhibitor of kappa-B) kinase (IKK) complex. […] Further analysis of DLBCL primary tumors for NF-kappaB target gene expression imply that although CARD11 is required for constitutive IKK activity in all ABC-DLBCL lines, mutations in CARD11 may be the root cause of IKK activation only in lines or tumors with such mutations. In other words, CARD11 mutations may explain NF-kappaB activation in only 10% of ABC-DLBCL cases. […] This process has been termed 'chronic active BCR signaling' (CABS). The goal of this screen is to find small-molecule inhibitors of the CABS pathway found in ABC-DLBCL lines using a cell-based assay that measures IkappaBalpa stability, which has already been extensively validated in the OCI-Ly3 line (PubChem AID:445; REF: 4). […] Hits from the primary screen were tested in this selectivity secondary assay. NIH Molecular Libraries Probe Production Network [MLPCN] NIH Chemical Genomics Center [NCGC] MLPCN Grant: R03 DA031086 PI Name: Dr. R. Eric Davis\nCells were seeded in 1536-well plates at 5000 cells/3ul in IMDM medium containing 0.5% FBS, w/o phenol red, L-glutamine, 25 mM HEPES, 3 mg/ml sodium bicarbonate. After centrifugation for 1 min. at 1000 rpm, 23 nl of compounds or DMSO were delivered to each well using a pin tool. Then 1ul 80ng/ml doxycycline was dispensed into white solid 1536-well plates and the plates were incubated at 37C/5% C02 in a cell incubator for 4 hrs. Then 4 ul Chroma-Glo luminescent substrate mix (Promega) was added to each well. The plate was incubated at R.T. for 10-15 min. The plates were measured on a ViewLux plate reader for green luminescence (540/20 nm filter) and red luminescence (618/8 nm filter). The green and red luminescent signals were corrected for red and green luminescence filter overlap using previously determined filter calibration constants (determined using the procedure outlined in the Promega Technical Manual). The %Activity was determined from the ratio of corrected green/red luminescent values. Green luminescent and ratio %Activity was determined by normalizing to the difference in signal between basal cells (0% Activity) and cells incubated with 10 uM of the proteasome inhibitor MG-132 (100% Activity). Red luminescent %Activity was normalized to the difference between red luminesence in basal cells (0%Activity) and zero luminescence (-100% Activity). Concentration-response curves were fitted to the signals arising from the green luminescence (I-kappa-B-alpha-luciferase fusion; IkB-luc) and the red luminescence (unfused luciferase; luc) as well as the calculated ratio. The concentration-effect curves were then classified based on curve quality (r2), response magnitude and degree of measured activity. Compounds were then categorized based on their concentration-response curves for all three datasets (Ikb-luc, luc and ratio)."}
{"compound": "CC(C)N1C(=O)/C(=C\\c2nc3ccccc3c(=O)[nH]2)c2ccccc21", "activity change, negative = inhibition": "-26.8% (inactive)"}
{"compound": "CCCSc1nc(C)c(C(C)=O)cc1C#N", "activity change, negative = inhibition": "-0.455% (inactive)"}
{"compound": "Cc1ccc(NC(=O)c2ccco2)c([N+](=O)[O-])c1", "activity change, negative = inhibition": "0.0255% (inactive)"}
{"compound": "COc1cc(C(=O)N2CCN(c3cc(Cl)ccc3Cl)CC2)cc(OC)c1OC", "activity change, negative = inhibition": "-4.65% (inactive)"}
{"compound": "CCOc1cc(/C=C2\\CN(C)C/C(=C\\c3ccc(O)c(OCC)c3)C2=O)ccc1O", "activity change, negative = inhibition": "-16.9% (inactive)"}
{"compound": "CN(CC(=O)O/N=C(\\N)c1ccccn1)S(=O)(=O)c1cc(Cl)ccc1Cl", "activity change, negative = inhibition": "-0.248% (inactive)"}
{"compound": "Oc1cccc(/C=N/Nc2ccc(Cl)nn2)c1O", "Potency": "20.6 µM (active)"}
{"compound": "Clc1cncc(Cl)c1N/N=C/c1ccncc1", "activity change, negative = inhibition": "-4.45% (inactive)"}
{"compound": "Cc1cc(C)c(C#N)c(SCc2c(F)cccc2[N+](=O)[O-])n1", "activity change, negative = inhibition": "-2.3% (inactive)"}
{"compound": "O=C(CSc1cccc[n+]1[O-])c1cc(Cl)ccc1Cl", "activity change, negative = inhibition": "-6.48% (inactive)"}
{"compound": "Cc1ccc(/C=N/NC(=O)c2n[nH]c3c2CCCC3)cc1", "activity change, negative = inhibition": "-1.46% (inactive)"}
{"compound": "CCOC(=O)COc1cccc2c(=O)n(CC(=O)NCc3ccc(F)cc3)ccc12", "activity change, negative = inhibition": "-1.96% (inactive)"}
{"compound": "Cc1ccc(NC(=S)N/N=C/c2c(Cl)cccc2Cl)c(C)c1", "activity change, negative = inhibition": "-4.26% (inactive)"}
{"compound": "COC(=O)Nc1nc(-c2ccccc2)c(C(=O)c2ccc(Cl)cc2)s1", "activity change, negative = inhibition": "-1.03% (inactive)"}
{"compound": "Cc1nnc2sc(-c3csc4c3CCCC4)nn12", "activity change, negative = inhibition": "-0.641% (inactive)"}
{"compound": "CCOc1c(Br)cc(CNc2ccc3c(c2)OCCO3)cc1OC", "activity change, negative = inhibition": "-4.18% (inactive)"}
{"compound": "COC(=O)C1C(O)=C(C=Nc2ccccc2)C(=O)CC1(C)C", "note": "(stereo not given)", "activity change, negative = inhibition": "0.611% (inactive)"}
{"compound": "CC1=CC(C)(C)N2C(=O)C(=O)c3cc(OC(=O)c4ccco4)cc1c32", "activity change, negative = inhibition": "-12.4% (inactive)"}
{"compound": "COc1cc(C(=O)Nc2nc(C)c(Cc3ccc4c(c3)OCO4)s2)cc(OC)c1OC", "activity change, negative = inhibition": "-6.45% (inactive)"}
{"compound": "CN(C)c1ccc(-c2nn3c(-c4ccccc4Cl)nnc3s2)cc1", "activity change, negative = inhibition": "-2.19% (inactive)"}
{"compound": "COc1cc(C2Nc3ccccc3C(=O)N2c2ccc(Cl)cc2)c(Cl)cc1OCC(=O)O", "note": "(stereo not given)", "activity change, negative = inhibition": "0.262% (inactive)"}
{"compound": "O=C1OCC2=C1C(c1ccc(F)cc1)c1cc3c(cc1N2)OCO3", "note": "(stereo not given)", "activity change, negative = inhibition": "-4.57% (inactive)"}
{"compound": "COc1ccc(/C=C/C(=O)c2cc(F)ccc2OC(=O)c2ccc(OC)c(OC)c2)cc1OC", "activity change, negative = inhibition": "-5.26% (inactive)"}
{"compound": "Cc1cccc(NC(=O)c2ccc(C(=O)Nc3cccc(C)c3)nc2)c1", "activity change, negative = inhibition": "-0.935% (inactive)"}
{"compound": "Cc1cc2nc(/C=C/c3cccnc3)[nH]c2cc1C", "activity change, negative = inhibition": "-2.38% (inactive)"}
{"compound": "COc1cc(/C=C\\C(=O)OCn2nnc3ccccc3c2=O)cc(OC)c1OC", "activity change, negative = inhibition": "-4.34% (inactive)"}
{"compound": "Cc1c(C(=O)OCC(C)C)[nH]c2c1C(=O)CC(c1cccs1)C2", "note": "(stereo not given)", "activity change, negative = inhibition": "-0.184% (inactive)"}
{"compound": "O=[N+]([O-])c1cccnc1SCc1c(F)cccc1Cl", "activity change, negative = inhibition": "-1.19% (inactive)"}
{"compound": "CCOC(=O)c1c(C)sc2c1N(C(C)=O)c1cc(Cl)ccc1S2", "activity change, negative = inhibition": "-1.47% (inactive)"}
{"compound": "COc1ccc(CCNC(=O)Cn2c(=O)cnc3ccccc32)cc1", "activity change, negative = inhibition": "-0.695% (inactive)"}
